Where “and” joins values, the source holds several entries; their conditions need not be identical. Equal values may be shown once. Results filed as inconclusive are left out. Calls of active or inactive are those of the source. Unless noted, the call rests on the fitted dose curve.
Legend:
[1] = qHTS assay for small molecule agonists of retinoid X receptor alpha signaling (AID 588544); conditions: HEK293T RXRa-UAS-bla, beta-lactamase reporter, 18 h; 530 nm emission;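 on activation: 0% = DMSO basal wells and 100% = reference agonist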
[2] = target: Retinoic acid receptor RXR-alpha (Homo sapiens) (UniProt P19793); assay: as above; conditions: HEK293T RXRa-UAS-bla, beta-lactamase reporter, 18 h; series mostly up to 76.7 µM
[3] = qHTS assay for small molecule antagonists of retinoid X receptor alpha signaling (AID 588546; active means well fitted inhibition curve with a large enough effect in the signal ratio, with a control signal flat, not every such curve was filed as active; the % refers to the signal ratio;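 further: cells stimulated with 9-cis-retinoic acid as agonist; on the % scale 0 is the no-effect control and ±100 the full control effect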); conditions: HEK293T RXRa-UAS-bla, beta-lactamase ratio, antagonist mode; measured here: W530 green channel, cytotoxicity proxy
Method in brief: (§1)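 Beta-lactamase reporter inhibition, read as CCF4 fluorescence ratio (ex 405, em 460/530 nm) after 2 h at RT. HEK293T UAS-bla cells, 2500/well, were stimulated with 9-cis-RA at 500 or 100 nM final alongside test compound for 18 h at 37 C.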

[4] = target: Retinoic acid receptor RXR-alpha (Homo sapiens) (UniProt P19793); assay: as above; conditions: HEK293T RXRa-UAS-bla, beta-lactamase ratio, antagonist mode
Method in brief: as §1

[5] = target: Thyroid hormone receptor beta (Homo sapiens) (UniProt P10828); assay: qHTS assay for small molecule antagonists of thyroid hormone receptor beta signaling (AID 588547; active means well fitted inhibition curve with a large enough effect in the signal ratio, with a control signal flat, not every such curve was filed as active; the % refers to the signal ratio;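 further: cells stimulated with 0.4 nM T3 agonist during compound exposure; on the % scale 0 is the no-effect control and ±100 the full control effect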); conditions: TR-UAS-bla HEK293, beta-lactamase ratio, antagonist mode, 18 h
Method in brief: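 TR-UAS-bla GripTite HEK293 cells in 2% charcoal/dextran FBS medium; compounds 0.59 nM to 92 uM with T3 at 0.4nM final, 18 h at 37 C. Beta-lactamase read by CCF4 fluorescence (460/530 nm); Hill fits gave IC50 and efficacy.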

[6] = target: Voltage-gated inwardly rectifying potassium channel KCNH2 (Homo sapiens) (UniProt Q12809); assay: qHTS Assay for Small Molecule Inhibitors of the Human hERG Channel Activity (AID 588834; active means well fitted inhibition curve with a large enough effect;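 further: lower thallium flux fluorescence means stronger hERG block; nearly all actives have a fitted effect of over 50% in size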; further: potency means the concentration at half of the fitted maximal effect); conditions: U2OS BacMam hERG, FluxOR thallium flux fluorescence; series mostly up to 92.2 µM
Method in brief: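 Thallium serves as surrogate for K+ influx through BacMam-delivered hERG in U2OS cells. Compounds are added for about 10 minutes after dye loading; stimulation buffer then starts flux, monitored kinetically on FDSS.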

[7] = qHTS assay for small molecule activators of the nuclear factor-kappa B (NF-kB) signaling pathway (AID 651749; active means well fitted activation curve with a large enough effect in the signal ratio; the % refers to the signal ratio; further: % of control where 0% means no effect); conditions: NF-kB-bla ME-180 cells, beta-lactamase FRET ratio, 16 h; stronger effect = higher value
Method in brief: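 In this qHTS format, compounds acting as activators increase NF-kB-driven beta-lactamase in ME-180 cells, measured as disrupted FRET after 16 hr exposure at 37C and 5% CO2.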

[8] = target: Thyroid hormone receptor beta (Homo sapiens) (UniProt P10828); assay: qHTS assay for small molecule agonists of thyroid hormone receptor beta signaling (AID 588545); conditions: TR-UAS-bla GripTite HEK 293, beta-lactamase ratio, agonist mode, 18 h, percent of T3 response, DMSO as zero; series mostly up to 76.7 µM
Method in brief: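 Agonist-mode beta-lactamase reporter assay, HEK 293 cells, 2% charcoal/dextran FBS; cells plated 4 hrs, compound 18 hrs at 37 C, CCF4 2 hrs RT. Normalized to 10 nM T3 (100%) and DMSO (0%); Hill fit gives EC50, efficacy.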

[9] = qHTS assay for small molecule activators of the p53 signaling pathway (AID 651743; active means well fitted activation curve with a large enough effect in the signal ratio, not every such curve was filed as active; the % refers to the signal ratio; further: % of control where 0% means no effect); conditions: HCT-116 p53RE-bla, beta-lactamase FRET ratio, 16 h; stronger effect = higher value
Method in brief: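 Following 16 hours of compound exposure at 37 C, HCT-116 cells bearing the p53RE-bla reporter were loaded with LiveBLAzer B/G FRET substrate for 2 hours at room temperature and fluorescence intensity was recorded.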

[10] = qHTS assay for small molecule agonists of the antioxidant response element (ARE) signaling pathway (AID 651741; active means well fitted activation curve with a large enough effect in the signal ratio; the % refers to the signal ratio; further: % of control where 0% means no effect); conditions: HepG2 ARE-bla reporter, beta-lactamase FRET ratio, 16 h; series mostly up to 96 µM
Method in brief: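 Stably integrated ARE-beta-lactamase reporter HepG2 cells; 16 h compound incubation, 37 C; LiveBLAzer FRET substrate 2 h at room temperature; fluorescence intensity.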

Chain of Voltage-gated inwardly rectifying potassium channel KCNH2 (Homo sapiens) (Q12809 whole entry, looked up): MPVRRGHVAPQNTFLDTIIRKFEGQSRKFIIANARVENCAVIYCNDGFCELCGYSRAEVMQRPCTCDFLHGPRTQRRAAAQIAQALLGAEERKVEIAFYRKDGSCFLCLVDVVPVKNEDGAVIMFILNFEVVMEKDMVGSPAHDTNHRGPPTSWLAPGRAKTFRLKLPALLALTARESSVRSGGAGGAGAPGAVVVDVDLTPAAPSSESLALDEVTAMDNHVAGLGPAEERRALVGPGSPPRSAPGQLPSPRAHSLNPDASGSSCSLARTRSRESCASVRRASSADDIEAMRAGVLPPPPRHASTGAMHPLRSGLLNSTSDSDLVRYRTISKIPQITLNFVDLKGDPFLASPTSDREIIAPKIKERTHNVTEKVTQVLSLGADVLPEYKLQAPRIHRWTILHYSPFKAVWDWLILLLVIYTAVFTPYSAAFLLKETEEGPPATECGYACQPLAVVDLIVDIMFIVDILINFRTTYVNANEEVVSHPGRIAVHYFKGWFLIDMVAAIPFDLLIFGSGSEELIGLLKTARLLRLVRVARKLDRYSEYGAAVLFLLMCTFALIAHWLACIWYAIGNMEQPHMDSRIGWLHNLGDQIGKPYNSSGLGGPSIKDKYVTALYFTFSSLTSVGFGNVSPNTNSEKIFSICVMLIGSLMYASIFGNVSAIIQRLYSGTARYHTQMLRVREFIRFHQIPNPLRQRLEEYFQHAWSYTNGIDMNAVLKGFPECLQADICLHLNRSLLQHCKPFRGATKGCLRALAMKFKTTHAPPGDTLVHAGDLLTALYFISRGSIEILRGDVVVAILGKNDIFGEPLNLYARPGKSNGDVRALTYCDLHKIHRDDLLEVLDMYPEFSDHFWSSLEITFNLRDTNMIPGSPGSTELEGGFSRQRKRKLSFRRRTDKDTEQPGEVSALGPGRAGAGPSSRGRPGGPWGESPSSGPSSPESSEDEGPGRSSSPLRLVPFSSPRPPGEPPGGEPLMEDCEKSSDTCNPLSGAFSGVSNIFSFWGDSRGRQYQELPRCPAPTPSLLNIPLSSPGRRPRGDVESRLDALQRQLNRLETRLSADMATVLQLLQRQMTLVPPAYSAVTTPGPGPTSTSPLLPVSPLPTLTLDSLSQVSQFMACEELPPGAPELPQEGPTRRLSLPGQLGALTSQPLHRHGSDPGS
Chain of Retinoic acid receptor RXR-alpha (Homo sapiens) (P19793 whole entry, looked up): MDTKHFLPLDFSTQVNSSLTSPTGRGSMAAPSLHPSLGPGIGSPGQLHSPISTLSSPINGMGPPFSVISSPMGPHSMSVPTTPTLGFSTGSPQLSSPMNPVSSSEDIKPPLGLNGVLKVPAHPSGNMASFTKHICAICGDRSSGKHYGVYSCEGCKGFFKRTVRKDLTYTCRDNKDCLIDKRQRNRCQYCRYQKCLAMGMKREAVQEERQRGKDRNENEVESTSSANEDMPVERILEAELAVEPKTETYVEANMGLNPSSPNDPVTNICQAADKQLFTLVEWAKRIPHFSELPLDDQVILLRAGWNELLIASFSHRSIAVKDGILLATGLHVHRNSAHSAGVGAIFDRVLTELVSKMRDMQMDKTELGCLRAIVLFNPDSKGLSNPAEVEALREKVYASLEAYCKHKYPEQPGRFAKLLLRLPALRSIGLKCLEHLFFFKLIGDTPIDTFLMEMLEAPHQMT
Chain of Thyroid hormone receptor beta (Homo sapiens) (P10828 whole entry, looked up): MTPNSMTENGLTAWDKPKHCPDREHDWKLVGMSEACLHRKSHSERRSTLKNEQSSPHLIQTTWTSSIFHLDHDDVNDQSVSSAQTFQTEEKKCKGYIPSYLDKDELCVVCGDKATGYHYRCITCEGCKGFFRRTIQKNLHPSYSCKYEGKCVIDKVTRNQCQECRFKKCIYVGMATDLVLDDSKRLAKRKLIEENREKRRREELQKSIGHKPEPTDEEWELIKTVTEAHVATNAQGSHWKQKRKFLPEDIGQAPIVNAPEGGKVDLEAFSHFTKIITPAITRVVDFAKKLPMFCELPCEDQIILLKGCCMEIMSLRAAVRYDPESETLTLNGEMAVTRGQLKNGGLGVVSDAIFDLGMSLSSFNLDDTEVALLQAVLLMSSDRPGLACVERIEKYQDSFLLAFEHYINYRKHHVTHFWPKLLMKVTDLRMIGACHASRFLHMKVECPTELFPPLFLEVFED

Row | Compound | max response [1] | outcome [2] | max response [3] | max response [4] | activity change % (negative = inhibition) [5] | Potency [6] | activation [7] | outcome [8] | activation [9] | Potency [10]
1 | CC(=O)OCc1ccco1 | 9.34% | inactive | -0.347% | 29.2% (inactive) | -12.4% (inactive) | inactive | 0.228% (inactive) | – | – | –
2 | CCCCOCCOCCOCCCC | -13.3% | inactive | – | – | 3.11% (inactive) | inactive | – | inactive | -0.253% (inactive) | –
3 | O=C(O)c1cc(Cl)cc(Cl)c1 | -6.8% | inactive | -0.682% | 11.3% (inactive) | 6.89% (inactive) | inactive | – | – | 1.56% (inactive) | –
4 | Cc1ccc2ccccc2c1[N+](=O)[O-] | -7.86% | inactive | 0.642% | 2.75% (inactive) | -6.91% (inactive) | inactive | 0.793% (inactive) | – | 0.53% (inactive) | –
5 | COC(=O)CC#N | -7.46% | inactive | -3.78% | -0.774% (inactive) | 2.83% (inactive) | inactive | -0.54% (inactive) | – | -2.67% (inactive) | inactive
6 | COC(=O)c1ccccc1 | 0.622% | inactive | -5.14% | 4.4% (inactive) | -7.56% (inactive) | inactive | 1.41% (inactive) | – | 7.4% (inactive) | –
7 | CC(=O)C1(C)CC2=C(CCCC2(C)C)CC1C (stereo unspecified) | -9.8% | inactive | -2.18% | 25.5% (inactive) | -1.03% (inactive) | 15.8 µM (active) | – | – | -2.14% (inactive) | –
8 | CCC(C)(C)C | 7.52% | inactive | -12.5% | 11.7% (inactive) | -4.13% (inactive) | inactive | – | – | -0.874% (inactive) | inactive
9 | CC(C)C(C)C | -13.5% | inactive | -13.7% | -1.83% (inactive) | -4.52% (inactive) | inactive | – | – | – | –
10 | Oc1c(Cl)ccc(Cl)c1Cl | 2.14% | inactive | 1.62% | – | – | inactive | – | inactive | 1.05% (inactive) | –
11 | Cc1cccc(C(=O)O)c1[N+](=O)[O-] | -4.96% | inactive | – | – | -11.8% (inactive) | inactive | -0.935% (inactive) | inactive | 1.31% (inactive) | –
12 | CCNc1ccccc1 | -5.14% | inactive | – | – | -13.9% (inactive) | inactive | – | inactive | -2.34% (inactive) | –
13 | C=C(C)C(=O)OCCCCCC | -12.9% | inactive | – | – | 6.42% (inactive) | inactive | – | inactive | -0.374% (inactive) | –
14 | Cc1ccccc1C(=O)O | -19.5% | inactive | -2.02% | 37.3% (inactive) | -4.62% (inactive) | inactive | -1.6% (inactive) | – | – | –
15 | O=[N+]([O-])c1ccc2nc[nH]c2c1 | -26.8% | inactive | – | – | – | inactive | 0.954% (inactive) | inactive | – | inactive
16 | CCOc1cc(OCC)c(C(C)=O)cc1OCC | 4.48% | inactive | 1.94% | – | – | inactive | 2.04% (inactive) | inactive | – | –
17 | O=C1NC(=O)c2cc([N+](=O)[O-])ccc21 | 3.03% | inactive | 4.85% | 7.59% (inactive) | 2.64% (inactive) | inactive | 0.0192% (inactive) | – | -2.78% (inactive) | inactive
18 | O=C(O)CN(CC(=O)O)CC(=O)O | -7.34% and 8.5% | inactive | -6.97% and -9% | -2.38% (inactive) and 4.38% (inactive) | – | inactive | – | – | -2.4% (inactive) and 1.34% (inactive) and -0.523% (inactive) | inactive

Source: PubChem BioAssay (NCATS)
